# In the library only some 7.4% were active in any assay of this set; here they are far more common.
# Luc counter – Counterscreen for Luciferase (Kinase-Glo TM) Inhibition | Kinase-Glo luciferase, ATP luminescence, 8 min | Potency, µM (series often up to 38.3 µM), usual class: inhibitors | 200,000 tested, 0.28% active | AID 1379, 2008; note: nearly all actives have a fitted effect of over 60% in size
#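 Compound is pinned into ATP-containing buffer (10 uM ATP, imidazole pH 7.2, 7 mM MgCl2). Kinase-Glo luciferase reagent is then added. Light output is recorded following an 8-min room-temperature incubation.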
# FLuc counter – qHTS profiling assay for firefly luciferase inhibitor/activator using purifed enzyme and Km concentrations of substrates (counterscreen for miR-21 project); Luciferin 4-monooxygenase (Photinus pyralis), P08659; purified FLuc, Km substrates, luminescence inhibition; Potency, µM (series often up to 57.5 µM), hits mostly inhibitors; 360,000 tested, 6.9% active; note: nearly all actives have a fitted effect of over 55% in size
# Target sequence (P08659 whole entry, looked up): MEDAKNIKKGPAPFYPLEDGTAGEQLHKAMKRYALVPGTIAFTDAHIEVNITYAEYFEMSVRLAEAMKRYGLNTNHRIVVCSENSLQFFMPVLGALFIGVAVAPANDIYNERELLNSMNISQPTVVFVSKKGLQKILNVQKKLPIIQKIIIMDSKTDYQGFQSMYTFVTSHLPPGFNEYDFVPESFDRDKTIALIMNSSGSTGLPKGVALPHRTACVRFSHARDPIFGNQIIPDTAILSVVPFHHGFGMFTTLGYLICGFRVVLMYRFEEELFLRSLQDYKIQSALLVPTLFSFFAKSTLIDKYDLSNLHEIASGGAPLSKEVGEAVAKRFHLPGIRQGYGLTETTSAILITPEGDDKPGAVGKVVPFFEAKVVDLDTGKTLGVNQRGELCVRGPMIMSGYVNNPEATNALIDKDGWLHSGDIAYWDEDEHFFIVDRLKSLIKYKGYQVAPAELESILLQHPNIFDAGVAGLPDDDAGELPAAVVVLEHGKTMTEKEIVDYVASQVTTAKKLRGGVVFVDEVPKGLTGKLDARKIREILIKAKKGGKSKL
#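 Purified P. pyralis luciferase (10nM final) with 10uM D-luciferin and 10uM ATP (Km levels) in 50mM Tris acetate pH 7.5, 10mM Mg acetate, 0.01% Tween-20, 0.05% BSA; qHTS 6-point titration, ~60 µM downward; luminescence read.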
# Rab9 promoter act – qHTS Assay for Rab9 Promoter Activators; Potency, µM (highest dose often 9.22 µM), most hits filed as activators; 320,000 tested, 2.8% active; Huh7 Rab9 promoter-luciferase reporter, luminescence, 24 h; note: nearly all actives have a fitted effect of over 60% in size
#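 Steps: seed 1500 Huh7 Rab9-luc cells per well, rest 2 h at 37 °C; add compound in DMSO; incubate 24 h; add luciferase reagent, 10 min ambient; read luminescence.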
# SMN2 splice up – qHTS Assay for Enhancers of SMN2 Splice Variant Expression | Potency, µM (top dose mostly 46.1 µM), usual class: activators | AID 1458, 2008 | HEK293 SMN2-luciferase splicing reporter, luminescence, 30-36 h | 210,000 tested, 2.8% active; note: nearly all actives have a fitted effect of over 55% in size
#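 HEK293 cells carry an SMN2 minigene-luciferase reporter in which exon 7 inclusion puts luciferase in frame. Cells were seeded at 2000 cells/well, attached for 10-12 hours, then exposed to compounds for 30-36 hours at 37C before ONE-Glo luminescence.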
# NPC1 promoter act – qHTS Assay for NPC1 Promoter Activators. Huh7 NPC1 promoter luciferase reporter, 24 h. Potency, µM (titrated, usually from 9.22 µM), usual class: activators. 320,000 tested, 2.4% active. AID 485313, 2010; note: nearly all actives have a fitted effect of over 60% in size
#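 Stably transfected Huh7 (NPC1 promoter→luciferase), 1500 cells/well in Opti-MEM + 10% FBS, 2 h settle, then compound 24 h at 37 °C. Luminescence after 10 min with Amplite reagent.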
# ELG1 genotox – qHTS screen for small molecules that induce genotoxicity in human embryonic kidney (HEK293T) cells expressing luciferase-tagged ELG1; HEK293T ELG1-luciferase reporter, luminescence, 16 h; Potency, µM (series often up to 46 µM), hits mostly activators; 330,000 tested, 1.3% active; AID 504466, 2011; note: nearly all actives have a fitted effect of over 60% in size
#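 Step 1: seed 2,000 HEK293T ELG1-luciferase cells per well. Step 2: add compound or DMSO, incubate 16 hr at 37 °C. Step 3: ONE-Glo, 30 min at room temperature, read luminescence.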
# Hits are given with their value; n = inactive; u = inconclusive; x = not tested or not shown; [ ] = another dose, or the depositor's remark. Calls come from the whole dose curve; as a rule, active = well fitted curve in the direction sought with a large enough effect; inconclusive = small, poorly fitted or top-dose-only effect, or another doubt; inactive = no such curve, though single readings can be large; an effect the other way counts as inactive or inconclusive.
SMILES,Luc counter,FLuc counter,Rab9 promoter act,SMN2 splice up,NPC1 promoter act,ELG1 genotox
COc1ccc(C(CNC(=O)c2oc3ccc(OC)cc3c2C)N2CCCC2)cc1 (stereo not drawn),x,n,n,x,n,n
CC(C)(C)C1CCC(OC(=O)c2cncc(Br)c2)CC1 (stereo not drawn),n,7.6µM,1.8µM,n,u,u
Cc1ccc2nc(-c3ccc4c(c3)OCCO4)cn2c1,x,0.067µM,n,x,n,u
CCC1(C)CC(=O)c2c(ccc3oc(C(=O)NCc4ccccc4)c(C)c23)O1 (stereo not drawn),x,9.5µM,x,22µM,x,x
Cc1cc(C(=O)CN2C(=O)NC3(CCCc4ccccc43)C2=O)c(C)n1Cc1cccs1 (stereo not drawn),n,6µM,n,n,n,n
CCc1ccc(-c2cn3nc(-c4ccccc4)cnc3n2)cc1,x,n,2µM,x,u,n
COCCN(C(=O)COC(=O)Cc1coc2cc3c(cc12)CCC3)c1c(N)n(Cc2ccccc2)c(=O)[nH]c1=O,x,23.9µM,n,x,n,n
COc1ccc2occ(C(=O)c3ccccc3)c2c1,n,13µM,u,u,n,u
Nc1c(C(=O)CSc2nc3ccccc3o2)c(=O)[nH]c(=O)n1C1CC1,x,n,u,x,n,n
Cc1ccc(N=Cc2nc(-c3ccc(C)cc3)oc2O)cc1,n,n,n,x,n,n
C=CCn1c(C)cc(-c2csc(NC(=O)C3=COCCO3)n2)c1C,x,9.5µM,1.6µM,x,2.2µM,u
Cc1cccc(CSc2nc3c(sc4ccccc43)c(=O)n2CCC(=O)NC(C)C)c1,x,n,x,x,x,x
COc1ccc(C(=O)O/N=C(\N)c2ccc(OC)c(OC)c2)c(OC)c1,x,u,n,x,n,u
O=S1(=O)CCO[C@H]2Cc3ccccc3[C@H]2N1Cc1ccc(F)cc1,x,n,n,x,n,n
C=CCSC1=N/C(=C\c2ccc(C(=O)O)cc2)C(=O)S1,n,11µM,n,n,n,n
O=C1/C(=C/c2cccc(Cl)c2)CSc2sccc21,x,n,n,x,n,n
Cc1ccc(NC(=O)C2OCCc3ccccc32)cc1 (stereo not drawn),n,u,n,x,n,n
CCn1cc(C(=O)N[C@@H](CCSC)C(=O)NCCCN2CCOCC2)c(=O)c2cc3c(cc21)OCO3,x,n,n,x,n,n
O=C(NNC(=O)c1ccc2c(=O)n3c(nc2c1)CCC3)c1cccc(Cl)c1,x,n,n,x,n,n
CCC1CCCCN1S(=O)(=O)c1cc(C(=O)Nc2ccc(C)c(F)c2)ccc1F (stereo not drawn),x,n,x,x,x,x
CC(=O)c1cccc(N=Nc2c(-c3ccccc3)[nH]n(-c3ccccc3)c2=O)c1,n,u,n,n,n,n
C/C(=N\NC(=O)c1ccccc1OCc1ccc(F)cc1)c1ccccn1,x,21.3µM,n,x,n,n
Cc1cccc(C(=O)Nc2nnc(-c3ccco3)o2)c1,n,n,n,n,n,n
O=C(Nc1ccc(Cl)cc1)C1=Cc2ccccc2OC1,n,1.9µM,0.56µM,22µM,3.2µM,1.5µM
CC(=O)Oc1ccc2occ(C(=O)c3cccs3)c2c1,n,13.5µM,u,n,u,u
SMILES,Luc counter,FLuc counter,Rab9 promoter act,SMN2 splice up,NPC1 promoter act,ELG1 genotox
CC(Sc1nc(-c2ccccc2)c(C#N)c(=O)[nH]1)C(=O)Nc1ccc(F)cc1 (stereo not drawn),x,17µM,x,x,x,x
CCOc1cc(NS(=O)(=O)c2ccc(NC(C)=O)cc2)c(OCC)cc1NC(=O)c1cccs1,n,n,n,n[1.84 µM],n,n
O=C(NCCCn1ccnc1)c1cc2c(s1)CCCCC2,n,17µM,n,n,n,u
Cc1cccc(C(=O)NC2CCCCCCC2)c1,x,12µM,4.47µM,x,3.98µM,u
COc1ccc(CNc2ccc3c(c2)ncn3C)cc1OC,x,n,n,x,n,n
O=C(NCCc1ccc(Cl)cc1)c1cccc(NC2=NC3CS(=O)(=O)CC3S2)c1 (stereo not drawn),x,17µM,n,x,n,n
Cc1ccc(C)c(NC(=S)c2ccccn2)c1,n,16.9µM,n,n,n,n
CS(=O)(=O)c1ccc2nc(NC(=O)CN3C(=O)C4CC=CCC4C3=O)sc2c1 (stereo not drawn),n,u,n,n,n,n
CN(Cc1ccccn1)C(=O)C1CCC(=O)N(Cc2cccc(C(F)(F)F)c2)C1 (stereo not drawn),x,n,n,x,n,n
O=C(CCC(=O)c1cccs1)NC(c1ccccc1)c1ccccc1,n,n,n,n,n,n

# High-throughput results: PubChem BioAssay, National Center for Advancing Translational Sciences (NCATS)
